Compound activity deposited in PubChem BioAssay by several laboratories.
Neddylation inh: inhibitors of human cullin neddylation | P61081+Q13564 | TR-FRET cullin neddylation, biochemical | inhibition, % at 25 µM | actives 0.58% (n = 360,000); in the data active = inhibition above about 36%
Rpn11 block: Rpn11 (human) deubiquitinase inhibition; actives 0.59% (n = 360,000); human 26S proteasome, Ub4-pepOG fluorescence polarization; 20S core pre-blocked with epoxomicin; O00487; calls only at 20 µM;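 active = inhibition at 20 µM, scaled to each plate's controls, above about 33%, limit read from the data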
Target sequence (O00487 whole entry, looked up): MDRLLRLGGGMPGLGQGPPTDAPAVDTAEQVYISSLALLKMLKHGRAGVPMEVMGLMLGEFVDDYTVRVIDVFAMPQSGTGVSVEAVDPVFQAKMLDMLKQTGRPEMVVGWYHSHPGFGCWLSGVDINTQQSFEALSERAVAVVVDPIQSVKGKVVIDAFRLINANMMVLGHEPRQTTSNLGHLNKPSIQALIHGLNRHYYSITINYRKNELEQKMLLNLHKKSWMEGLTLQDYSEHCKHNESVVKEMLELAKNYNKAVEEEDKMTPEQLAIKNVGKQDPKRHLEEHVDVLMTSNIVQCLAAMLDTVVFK
PKA-R1A activ: PKA-R1A complex activation; P00514+P68181; PKA-R1A dissociation, Cy5-IP20 fluorescence polarization; scaled: DMSO 0%, 113 µM cGMP 100%; activation, % at 11.4 µM; actives 0.083% (n = 340,000); AID 504707;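 active = percent activation above the mean of all tested compounds plus 3 SD, cut at about 19% in these data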;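 also: higher means more PKAc released from R1A so a rise in polarization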
PKA-R2B activ: activators of human PKA-R2B complex | P22694+P31323 | PKA-R2B holoenzyme dissociation, Cy5-IP20 fluorescence polarization; R2B truncated from residue 108, S112A mutant; 0% DMSO only, 100% 113 µM cGMP | activation, % at 11.4 µM | actives 0.079% (n = 340,000) | AID 504700;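 active = activation above a cutoff set at the mean over all compounds plus 3 SD, cut at about 18% in these data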;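 also: higher means more holoenzyme dissociation and a rise in polarization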
Rpn11 inh conf: confirmation of human proteasome Rpn11 inhibitors | shares compounds with Rpn11 block | purified human 26S proteasome, Ub4-pepOG fluorescence polarization; proteasome pretreated with epoxomicin | inhibition, % at 20 µM | actives 29% (n = 1,900) | AID 602318
MMP-2 counter: blocks human MMP-2, flagging nonselective RPN11 hits; shares compounds with Rpn11 block; recombinant MMP-2, FRET peptide cleavage fluorescence; inhibition, % at 20 µM; actives 4% (n = 1,900); AID 602330;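 also: human MMP-2 activated beforehand with APMA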
Thrombin inh: counter-screen for RPN11 inhibitors: inhibition of bovine thrombin; bovine thrombin cleavage of Ub4-pepOG, fluorescence polarization; AID 602333; inhibition, % at 20 µM; actives 13% (n = 1,900); shares compounds with Rpn11 block;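 active = mean inhibition at least 40% at 20 µM, or signal 3 deviations below plate average, so some actives read negative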;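 also: plate controls were thrombin with DMSO for no effect and buffer wells lacking thrombin for full effect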
Starred values were filed as active, the others as inactive; i = inactive; . = not tested or not shown; + = active, no number. This is a sample that favours compounds with a hit; in the whole collection about 1.3% have one here. Rule as the data show it, unless noted: active = inhibition above about 40%; inactive = the rest.

SMILES | Neddylation inh | Rpn11 block | PKA-R1A activ | PKA-R2B activ | Rpn11 inh conf | MMP-2 counter | Thrombin inh
CCCCC(=O)N(Cc1ccc(F)cc1)C1CCS(=O)(=O)C1 (stereo not drawn) | 7 | + | 1 | 9 | -15 | -22 | -9
O=C(COC(=O)c1ccc(O)cc1)Nc1ccc(N2CCCCC2)cc1 | -2 | + | 3 | -4 | 1 | 2 | -2
O=c1[nH]c2cc3c(cc2cc1CN(Cc1ccccc1)Cc1nnnn1Cc1ccco1)OCCO3 | 8 | . | -1 | 2 | . | . | .
COc1ccccc1N=c1oc2cc(O)ccc2cc1C(N)=O | . | i | -4 | 3 | . | . | .
N#CC1(NC(=O)CSc2nnc(-c3ccccc3F)o2)CCCCC1 | 10 | i | 0 | 0 | . | . | .
COc1ccc(OCC(=O)Nc2cc(-c3nn4c(C)nnc4s3)ccc2C)cc1 | -57 | + | -4 | 5 | 19 | -20 | -4
Cc1ccc(S(=O)(=O)c2c(N)n(NC(=O)c3ccco3)c3nc4ccccc4nc23)cc1 | . | + | -12 | 3 | 5 | -45 | -3
CCOC(=O)c1ccc(N2CCN(C(C)=O)CC2)c(NC(=O)c2cccnc2)c1 | -2 | i | 0 | 3 | . | . | .
O=C(N/N=C/c1cc2ccccc2nc1Cl)/C(=C/c1cccs1)NC(=O)c1ccccc1 | 8 | + | 2 | 4 | 19 | -175 | 15
Nc1c(C(=O)N2CCCCCC2)oc2ccccc12 | 36 | i | 3 | 3 | . | . | .
C=CCN1C(=O)/C(=C2/Sc3ccc(OC)cc3N2C)SC1=Nc1cccc(O)c1 | -30 | + | -8 | 0 | 8 | -32 | -13
COc1cc([N+](=O)[O-])cc(/C=N/NC(=O)c2ccc(NC(=O)c3ccc(C)cc3)cc2)c1O | 5 | + | 0 | 3 | 26 | 14 | 4
CCCN(CCC)CC(O)Cn1cc(/C=C/C(=O)c2ccccc2)c2ccccc21 (stereo not drawn) | 12 | + | 1 | -2 | 5 | -22 | 12
O=C(N/N=C/c1ccc(Br)cc1)c1ccc(NC(=O)c2ccccc2)cc1 | -6 | + | -6 | -5 | -1 | -24 | -10
CCCn1c(SCc2nc3sc(C)c(C)c3c(=O)[nH]2)nc2ccccc2c1=O | 9 | + | 0 | -5 | 30 | 4 | 20
O=C(NCCCN1CCOCC1)c1cc2c(=O)[nH]c3ccccc3c2s1 | . | + | 9 | 7 | -5 | -22 | -8
COC(=O)c1ccc2c(=O)[nH]c(COC(=O)c3c(-c4ccccc4)noc3C)nc2c1 | -39 | i | -5 | -13 | . | . | .
C[C@H](CO)N1C[C@H](C)[C@@H](CN(C)Cc2ccc(Oc3ccccc3)cc2)Oc2c(NS(=O)(=O)c3cn(C)cn3)cccc2C1=O | 17 | i | 5 | 10 | . | . | .
COc1cccc(OC)c1C(=O)NCCN1CCN(C(=O)c2c(OC)cccc2OC)CC1 | -2 | + | 3 | -4 | -2 | -14 | -17
FC(F)Oc1ccc(NC(=S)NNc2ccnc3cc(Cl)ccc23)cc1 | -2 | + | 7 | -1 | 84* | 39 | +
CCOc1ccc2nc(Nc3nc(CSc4nnnn4-c4ccccc4)cc(=O)[nH]3)nc(C)c2c1 | -3 | + | 0 | 3 | -3 | -18 | 6
O=C(Nc1ccc2c(c1)nc1n2CCOC1)C1CCCCC1 | 3 | + | 4 | 9 | 0 | -22 | -9
COc1ccccc1NC(=O)CSc1nc(N)c(C#N)cc1C#N | i | + | . | . | 71* | -26 | 47*
CC(=O)N1CCN(S(=O)(=O)c2cccc(C(=O)NNC(=O)c3ccc(Br)cc3)c2)CC1 | -12 | i | 2 | -1 | . | . | .
O=C(c1cc([N+](=O)[O-])[nH]n1)N1CCSCC1 | -2 | i | -3 | -12 | . | . | .
SMILES | Neddylation inh | Rpn11 block | PKA-R1A activ | PKA-R2B activ | Rpn11 inh conf | MMP-2 counter | Thrombin inh
COc1ccc(-c2nc(/C=C3\C(C)=Nc4ccccc43)c(O)o2)cc1 | 8 | . | 0 | 2 | . | . | .
CC1=Nc2ccccc2/C1=C\c1nc(-c2ccccc2)oc1O | -1 | + | -8 | -3 | 43* | -5 | 22
O=C(C[n+]1ccc(C(=O)N/N=C/c2ccc(Br)cc2)cc1)c1ccccc1 | -7 | i | -1 | 5 | . | . | .
Fc1ccc(-c2cc(C(F)(F)F)n3ncnc3n2)cc1 | 47* | i | 0 | 2 | . | . | .
C[n+]1c(-c2ccccc2)cc2c(=Cc3ccc([N+](=O)[O-])cc3)c3ccccc3n21 | 21 | i | 5 | 8 | . | . | .
Nc1c(C(=O)NCCN2CCOCC2)c2nc3ccccc3nc2n1CCc1ccccc1 | . | + | 3 | -7 | 5 | 8 | -7
C=CCN=C1S/C(=C\c2ccc(N(C)C)cc2)C(=O)N1CC=C | -4 | + | 6 | -10 | 19 | -11 | 21
CCOc1ccccc1OC(=O)CN1C(=O)c2ccccc2C1=O | -18 | i | 2 | 5 | . | . | .
CC1(C)C2CCC1(CS(=O)(=O)Nc1ccccc1)C(=O)C2 (stereo not drawn) | 3 | i | -4 | -4 | . | . | .
Nc1nc(-c2ccccc2)c(-c2ccccc2)n1N | 27 | + | -18 | -10 | 13 | -31 | 14
c1cc(CNCCCN2CCOCC2)ccn1 | -2 | i | 4 | -5 | . | . | .
N#CNC(=Nc1cccc(F)c1)SCc1ccccc1 | 4 | + | -7 | 0 | -24 | -28 | -25
Cc1nccn1CCCNC(=O)CC1C(=O)NCCN1Cc1ccc(F)cc1Cl (stereo not drawn) | 6 | i | -2 | 3 | . | . | .
CCCCc1ccc(NC(=O)CC(C)=O)cc1 | 2 | + | -15 | -2 | -14 | 24 | -20
COCCn1c(SCC(=O)N2CC(=O)Nc3ccccc32)nc2ccccc21 | 6 | i | 5 | -3 | . | . | .
COc1cccc(C2C(C#N)=C(C)NC3=C2C(=O)CC(C)(C)C3)c1 (stereo not drawn) | . | i | -12 | -16 | . | . | .
Cc1nc(Cc2nnc(SCC(=O)N3c4ccccc4NC(=O)C3(C)C)o2)cs1 | 7 | i | 3 | 0 | . | . | .
O=C(CC1OC(=O)c2ccccc21)Nc1cc(Cl)ccc1N1CCCC1 (stereo not drawn) | 4 | + | -6 | -2 | 62* | -7 | -13
Cc1ccc(NC(=O)NNC(=O)Cn2nc(-c3ccccc3)c(-c3ccccc3)c(C#N)c2=O)cc1 | -4 | i | -7 | -12 | . | . | .
Cc1ccsc1/C=C/c1ccc2cccc(O)c2n1 | -5 | i | -11 | -17 | . | . | .
CN1/C(=C/C(=S)NC(=O)C2CCC2)C(C)(C)c2ccccc21 | -13 | + | -1 | 4 | -12 | 21 | -6
